Results on 5 molecules are retold here after PubChem BioAssay (NCATS).

Experiment [1] in a line: MultiTox-Fluor Cytotoxicity Assay - LYMP1-001 - Live Cells (AID 947; active = well fitted curve in the direction sought with a large enough effect; an effect the other way counts as inactive or inconclusive;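 note: 0% = DMSO only and full inhibition = tetraoctylammonium bromide control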).
The nature of experiment [2]: MultiTox-Fluor Cytotoxicity Assay - LYMP1-002 - Dead Cells (AID 960; active = well fitted curve in the direction sought with a large enough effect; an effect the other way counts as inactive or inconclusive;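 note: 0% = DMSO and 100% = tetraoctylammonium bromide; nearly all actives have a fitted effect of over 60% in size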). The gist of the method: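 Dead-cell fluorescence (Ex/Em 485/520) after 16 h compound exposure at 37 C of LYMP1-002 lymphoblastoid cells in complete medium; AC50 by Hill equation, with data scaled between DMSO and 15 uM tetraoctylammonium bromide.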
Experiment [3] deals with Estrogen receptor (Homo sapiens) (UniProt P03372). Briefly: qHTS assay for small molecule antagonists of estrogen receptor alpha signaling (AID 588513; active = well fitted curve in the direction sought with a large enough effect in the signal ratio, with a control signal flat, not every such curve was filed as active; the % refers to the signal ratio; note: % is set by controls: 0 for no effect and ±100 for the full control effect). An outline of the steps:
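Fluorescence from CCF4 substrate after 2 h at room temperature gave reporter activity; cells had been exposed to compound and 0.5nM 17-beta-estradiol for 18 h at 37 C. Hill-equation fitting yielded IC50 and maximal response.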
In general terms: qHTS replaces the single test concentration by a dilution series.

For experiment [4] the target is unchanged. Briefly: qHTS assay for small molecule agonists of estrogen receptor alpha signaling (AID 588514).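 Note: 0% = vehicle only and 100% = reference agonist; nearly all actives have a fitted effect of over 70% in size.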 The gist of the method: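 EC50 and efficacy came from Hill fits of beta-lactamase reporter signal (CCF4 dye, 2 h at room temperature) scaled between DMSO and 20 nM 17-beta-estradiol. Agonist mode: HEK293 ER-alpha-UAS-bla cells in charcoal/dextran-stripped serum medium, 18 h compound exposure at 37 C.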

Experiment [5] deals with Glucocorticoid receptor (Homo sapiens) (UniProt P04150). Put plainly: qHTS assay for small molecule agonists of glucocorticoid receptor signaling (AID 588532; active = well fitted curve in the direction sought with a large enough effect in the signal ratio, with a control signal flat; the % refers to the signal ratio;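 note: 100% = dexamethasone at 0.1 µM and 0% = DMSO only wells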). The settings on record: HeLa MMTV-bla, beta-lactamase ratio, agonist, 18 h; stronger effect = higher value; percent of dexamethasone control, DMSO zero. An outline of the steps: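 Agonist-mode qHTS: GRE-driven beta-lactamase in HeLa cells exposed 18 h to titrated compounds (up to 92 uM), then CCF4 ratio read after 2 h at RT; Hill-fitted EC50, efficacy relative to 0.1 uM dexamethasone.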

The target in experiment [6] is Peroxisome proliferator-activated receptor gamma (Homo sapiens) (UniProt P37231). Put plainly: qHTS assay for small molecule agonists of peroxisome proliferator-activated receptor gamma signaling (AID 588536; active = well fitted curve in the direction sought with a large enough effect in the signal ratio, with a control signal flat, not every such curve was filed as active; the % refers to the signal ratio;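 note: 0% = DMSO basal wells and 100% = rosiglitazone at 2 µM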). An outline of the steps: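 Cells were plated and held 6–6.5 h at 37 C, then compounds were added as a titration series. After a further 16 h, CCF4 dye was loaded for 2 h at room temperature and emission at 460/530 nm recorded.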

A short description of experiment [7]: qHTS assay for small molecule agonists of retinoid X receptor alpha signaling (AID 588544).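 For activation: 0% = DMSO basal wells and 100% = reference agonist.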 To be noted: HEK293T RXRa-UAS-bla, beta-lactamase reporter, 18 h; 530 nm emission.
The target in experiment [8] is Retinoic acid receptor RXR-alpha (Homo sapiens) (UniProt P19793). The experiment is described as above.
Experiment [9] addresses Thyroid hormone receptor beta (Homo sapiens) (UniProt P10828). Briefly: qHTS assay for small molecule antagonists of thyroid hormone receptor beta signaling (AID 588547; active = well fitted inhibition curve with a large enough effect in the signal ratio, with a control signal flat, not every such curve was filed as active; the % refers to the signal ratio;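 note: cells stimulated with 0.4 nM T3 agonist during compound exposure; series mostly up to about 77 µM; % is set by controls: 0 for no effect and ±100 for the full control effect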). The settings on record: TR-UAS-bla HEK293, beta-lactamase ratio, antagonist mode, 18 h. An outline of the steps: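 Inhibition of T3-driven (0.4nM final) beta-lactamase reporter activity was measured over 0.59 nM to 92 uM compound after 18 h at 37 C. The cells were GripTite HEK293 TR-UAS-bla in charcoal/dextran-stripped serum, with CCF4 ratio read-out and IC50 from Hill fits.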

In experiment [10] the target is Voltage-gated inwardly rectifying potassium channel KCNH2 (Homo sapiens) (UniProt Q12809). Briefly: qHTS Assay for Small Molecule Inhibitors of the Human hERG Channel Activity (AID 588834; active = well fitted curve in the direction sought with a large enough effect; an effect the other way counts as inactive or inconclusive;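 note: top concentration of the series differs between compounds; % is set by controls: 0 for no effect and ±100 for the full control effect; lower thallium flux fluorescence means stronger hERG block; nearly all actives have a fitted effect of over 50% in size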). The gist of the method:
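Step 1: BacMam hERG transduction of U2OS, 4 hrs RT. Step 2: overnight 37 °C, plate 2000 cells/well, 4 hr. Step 3: FluxOR load, compound 10 min, stimulate, read fluorescence.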

A short description of experiment [11]: qHTS assay for small molecule activators of the p53 signaling pathway (AID 651743; active = well fitted activation curve with a large enough effect in the signal ratio, not every such curve was filed as active; the % refers to the signal ratio; note: series mostly up to about 92 µM; % of control where 0% means no effect). The settings on record: HCT-116 p53RE-bla, beta-lactamase FRET ratio, 16 h; activation: stronger effect = higher value. An outline of the steps: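 After 16 hours compound treatment at 37 C, HCT-116 cells stably expressing p53RE-driven beta-lactamase were loaded with LiveBLAzer B/G FRET substrate for 2 hours at room temperature. Fluorescence intensity served as the p53 activation read-out.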

The nature of experiment [12]: qHTS assay for small molecule disruptors of the mitochondrial membrane potential - 1 hr assay (AID 651754). Note: % is set by controls: 0 for no effect and ±100 for the full control effect; nearly all actives have a fitted effect of over 35% in size. The gist of the method: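 Mitochondrial potential in living HepG2 cells after 1 hr compound treatment at 37C was read with Mito-MPS dye added for a further 30 min. Red aggregate and green monomer fluorescence were measured; loss of potential leaves dye as cytoplasmic monomers.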

Experiment [13] deals with Tumor necrosis factor (Homo sapiens) (UniProt P01375). Briefly: qHTS assay to identify small molecules that stimulate Tumor Necrosis Factor-alpha (TNF-alpha) secretion (AID 651757; active = well fitted curve in the direction sought with a large enough effect in the signal ratio; the % refers to the signal ratio; note: 0% is about no effect). The gist of the method:
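Secreted TNF-alpha quantified by TR-FRET sandwich of two labeled anti-TNF-alpha antibodies, incubated 3 hr at room temperature. Preceded by 17 hr, 37 C compound treatment of THP-1 cells at 3000 cells/well.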

The nature of experiment [14]: qHTS assay for environmental chemicals that activate the Aryl hydrocarbon Receptor (AhR) signaling pathway (AID 651777; active = well fitted curve in the direction sought with a large enough effect; an effect the other way counts as inactive or inconclusive; note: % of control where 0% means no effect; nearly all actives have a fitted effect of over 15% in size). The settings on record: 1A2-DRE human hepatoma cells, luciferase, 24 h; activation: stronger effect = higher value. The gist of the method: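 Stable CYP1A2 promoter/DRE-luciferase human hepatoma line treated 24 hr; One-Glo luminescence, 30 min RT.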
A short description of experiment [15]: qHTS assay for small molecule agonists of the antioxidant response element (ARE) signaling pathway measured by Nrf2-dependant transcriptional activity (AID 720636; active = well fitted curve in the direction sought with a large enough effect in the repeat runs; an effect the other way counts as inactive or inconclusive;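 note: HepG2 cells with an ARE-driven luciferase reporter; % of control where 0% means no effect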). An outline of the steps:
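Reporter gene assay, HepG2 ARE-luc: 16 hr compound, 37 C, 5% CO2; read-out luciferase luminescence.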

Experiment [16] can be described thus: qHTS assay for small molecule antagonists of the retinoid-related orphan receptor gamma (ROR-gamma) signaling pathway - cell viability counter screen (AID 720652; active = well fitted curve in the direction sought with a large enough effect in the repeat runs; an effect the other way counts as inactive or inconclusive;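 note: CHO reporter cells with doxycycline-induced ROR-gamma expression; series mostly up to about 92 µM; compound exposure lasted 16 hr before ATP read; % is set by controls: 0 for no effect and ±100 for the full control effect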). An outline of the steps:
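Cytotoxicity counter screen: intracellular ATP (CellTiter-Glo luminescence) measured in the doxycycline-induced CHO RORE-luciferase reporter line after 16 hr compound exposure at 37 C, 5% CO2.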

Experiment [17] concerns the target Nuclear receptor subfamily 1 group I member 2 (Rattus norvegicus) (UniProt Q9R1A7). Put plainly: qHTS assay for small molecule activators of the rat pregnane X receptor (rPXR) signaling pathway (AID 651751; call rule not given here; note: 0% is about no effect). To be noted: rPXR reporter cells, luciferase (One-Glo), 24 h.
A short description of experiment [18]: qHTS assay for small molecule activators of the human pregnane X receptor (PXR) signaling pathway (AID 720659; call rule not given here; note: 0% is about no effect).
In experiment [19] the target is Vitamin D3 receptor (Homo sapiens) (UniProt P11473). Briefly: qHTS assay for small molecule antagonists of vitamin D receptor signaling (AID 588541).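 Note: receptor activated by calcitriol during compound treatment; series mostly up to about 77 µM; % is set by controls: 0 for no effect and ±100 for the full control effect.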 An outline of the steps:
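Antagonist-mode beta-lactamase reporter assay: HEK293T VDR-UAS-bla cells were exposed to titrated compound alongside 1-alpha,25-dihydroxyvitamin D3 at 3 nM final for 16 h. Values were normalized to the 50 nM agonist control and DMSO basal, with IC50 and efficacy from Hill equation fits.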

Experiment [20] has the same target. Put plainly: qHTS assay for small molecule agonists of vitamin D receptor signaling (AID 588543).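 Note: 0% = DMSO basal and 100% = reference agonist control.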 The gist of the method:
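Reporter cells (HEK293T, VDR-UAS-bla) were seeded in medium with 2% charcoal-stripped serum and incubated 5 h, then compounds in concentration series were added for 16 h at 37 °C. Stimulation was scaled between DMSO basal and 50 nM 1α,25-dihydroxyvitamin D3.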

Several values for one entry are separate records, joined by “and”; a condition that tells them apart may be missing. Equal values may be shown once. Records with an inconclusive call do not appear. Activity calls are given as the source filed them. Unless noted, calls come from the whole dose curve.

Chain of Tumor necrosis factor (Homo sapiens) (P01375 whole entry, looked up): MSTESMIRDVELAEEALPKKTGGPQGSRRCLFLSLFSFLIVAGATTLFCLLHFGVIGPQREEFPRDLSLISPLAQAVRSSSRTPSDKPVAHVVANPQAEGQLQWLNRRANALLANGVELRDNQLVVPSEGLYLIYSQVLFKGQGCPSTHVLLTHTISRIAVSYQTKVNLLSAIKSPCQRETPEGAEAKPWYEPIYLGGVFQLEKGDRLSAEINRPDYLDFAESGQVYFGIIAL
Chain of Estrogen receptor (Homo sapiens) (P03372 whole entry, looked up): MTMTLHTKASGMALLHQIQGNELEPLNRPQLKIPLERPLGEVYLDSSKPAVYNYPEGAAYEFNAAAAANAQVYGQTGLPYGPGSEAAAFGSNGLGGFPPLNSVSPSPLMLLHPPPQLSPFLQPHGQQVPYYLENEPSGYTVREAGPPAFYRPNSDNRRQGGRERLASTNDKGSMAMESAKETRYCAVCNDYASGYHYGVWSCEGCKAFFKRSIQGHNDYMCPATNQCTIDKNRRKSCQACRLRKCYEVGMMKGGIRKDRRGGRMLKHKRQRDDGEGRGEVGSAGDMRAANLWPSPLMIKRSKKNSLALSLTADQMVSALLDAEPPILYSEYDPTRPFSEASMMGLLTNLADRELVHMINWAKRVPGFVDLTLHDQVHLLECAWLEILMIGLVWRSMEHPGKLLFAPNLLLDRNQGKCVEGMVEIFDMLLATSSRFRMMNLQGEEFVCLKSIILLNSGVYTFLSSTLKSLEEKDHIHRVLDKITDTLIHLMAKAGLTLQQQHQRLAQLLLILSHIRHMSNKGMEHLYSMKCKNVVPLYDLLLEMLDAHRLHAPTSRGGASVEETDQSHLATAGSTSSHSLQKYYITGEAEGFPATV
Chain of Vitamin D3 receptor (Homo sapiens) (P11473 whole entry, looked up): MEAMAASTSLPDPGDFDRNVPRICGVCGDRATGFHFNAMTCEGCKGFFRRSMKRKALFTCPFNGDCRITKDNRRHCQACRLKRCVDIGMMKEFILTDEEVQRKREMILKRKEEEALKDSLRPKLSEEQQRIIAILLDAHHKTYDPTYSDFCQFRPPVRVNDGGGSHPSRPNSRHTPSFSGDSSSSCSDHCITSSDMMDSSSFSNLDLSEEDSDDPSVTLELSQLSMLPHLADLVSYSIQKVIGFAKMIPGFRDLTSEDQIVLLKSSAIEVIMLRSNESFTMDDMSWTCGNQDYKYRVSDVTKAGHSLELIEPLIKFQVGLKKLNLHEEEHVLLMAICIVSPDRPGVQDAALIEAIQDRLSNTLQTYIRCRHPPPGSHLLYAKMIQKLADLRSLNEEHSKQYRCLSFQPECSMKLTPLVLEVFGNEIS
Chain of Peroxisome proliferator-activated receptor gamma (Homo sapiens) (P37231 whole entry, looked up): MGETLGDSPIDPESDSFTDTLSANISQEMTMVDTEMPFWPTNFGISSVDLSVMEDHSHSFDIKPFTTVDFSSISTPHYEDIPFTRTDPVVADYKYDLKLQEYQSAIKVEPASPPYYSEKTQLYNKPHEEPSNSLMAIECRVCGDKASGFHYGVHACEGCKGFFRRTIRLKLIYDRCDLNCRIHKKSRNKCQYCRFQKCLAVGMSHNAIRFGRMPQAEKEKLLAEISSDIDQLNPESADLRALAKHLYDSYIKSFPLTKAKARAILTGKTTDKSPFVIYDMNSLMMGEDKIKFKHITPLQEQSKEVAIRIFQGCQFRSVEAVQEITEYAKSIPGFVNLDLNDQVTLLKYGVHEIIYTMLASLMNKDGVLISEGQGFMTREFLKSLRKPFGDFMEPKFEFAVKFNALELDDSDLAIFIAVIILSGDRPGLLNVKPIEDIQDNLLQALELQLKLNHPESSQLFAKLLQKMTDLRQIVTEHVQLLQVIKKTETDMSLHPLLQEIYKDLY
Chain of Glucocorticoid receptor (Homo sapiens) (P04150 whole entry, looked up): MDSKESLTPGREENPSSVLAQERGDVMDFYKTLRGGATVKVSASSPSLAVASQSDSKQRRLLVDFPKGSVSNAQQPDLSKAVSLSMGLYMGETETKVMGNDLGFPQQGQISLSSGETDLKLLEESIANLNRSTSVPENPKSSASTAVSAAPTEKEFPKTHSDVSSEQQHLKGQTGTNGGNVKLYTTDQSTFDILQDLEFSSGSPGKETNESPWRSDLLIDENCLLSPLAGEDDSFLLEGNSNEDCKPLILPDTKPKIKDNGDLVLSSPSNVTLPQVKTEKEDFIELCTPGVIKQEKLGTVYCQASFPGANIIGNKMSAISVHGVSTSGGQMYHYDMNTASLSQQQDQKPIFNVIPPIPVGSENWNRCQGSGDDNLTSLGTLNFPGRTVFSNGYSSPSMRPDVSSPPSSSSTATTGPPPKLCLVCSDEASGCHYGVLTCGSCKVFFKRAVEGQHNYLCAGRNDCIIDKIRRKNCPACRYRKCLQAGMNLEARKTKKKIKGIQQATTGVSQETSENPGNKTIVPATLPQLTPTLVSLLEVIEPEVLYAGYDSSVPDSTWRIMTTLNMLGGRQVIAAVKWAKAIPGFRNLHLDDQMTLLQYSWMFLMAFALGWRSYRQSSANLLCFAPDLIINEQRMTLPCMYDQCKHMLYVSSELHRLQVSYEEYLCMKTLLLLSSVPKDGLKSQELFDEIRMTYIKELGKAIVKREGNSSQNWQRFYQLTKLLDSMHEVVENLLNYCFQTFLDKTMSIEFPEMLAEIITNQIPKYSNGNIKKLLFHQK
Chain of Nuclear receptor subfamily 1 group I member 2 (Rattus norvegicus) (Q9R1A7 whole entry, looked up): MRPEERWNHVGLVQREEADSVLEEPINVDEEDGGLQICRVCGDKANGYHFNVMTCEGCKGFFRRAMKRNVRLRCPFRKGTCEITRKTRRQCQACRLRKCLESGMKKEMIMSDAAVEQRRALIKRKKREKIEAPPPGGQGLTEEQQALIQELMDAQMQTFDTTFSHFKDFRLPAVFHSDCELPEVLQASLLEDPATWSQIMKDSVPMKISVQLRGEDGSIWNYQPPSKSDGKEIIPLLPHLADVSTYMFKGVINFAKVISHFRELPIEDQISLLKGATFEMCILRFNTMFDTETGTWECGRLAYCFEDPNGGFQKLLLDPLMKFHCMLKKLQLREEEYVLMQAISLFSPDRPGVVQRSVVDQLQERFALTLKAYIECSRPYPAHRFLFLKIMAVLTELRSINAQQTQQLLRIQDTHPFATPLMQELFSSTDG
Chain of Voltage-gated inwardly rectifying potassium channel KCNH2 (Homo sapiens) (Q12809 whole entry, looked up): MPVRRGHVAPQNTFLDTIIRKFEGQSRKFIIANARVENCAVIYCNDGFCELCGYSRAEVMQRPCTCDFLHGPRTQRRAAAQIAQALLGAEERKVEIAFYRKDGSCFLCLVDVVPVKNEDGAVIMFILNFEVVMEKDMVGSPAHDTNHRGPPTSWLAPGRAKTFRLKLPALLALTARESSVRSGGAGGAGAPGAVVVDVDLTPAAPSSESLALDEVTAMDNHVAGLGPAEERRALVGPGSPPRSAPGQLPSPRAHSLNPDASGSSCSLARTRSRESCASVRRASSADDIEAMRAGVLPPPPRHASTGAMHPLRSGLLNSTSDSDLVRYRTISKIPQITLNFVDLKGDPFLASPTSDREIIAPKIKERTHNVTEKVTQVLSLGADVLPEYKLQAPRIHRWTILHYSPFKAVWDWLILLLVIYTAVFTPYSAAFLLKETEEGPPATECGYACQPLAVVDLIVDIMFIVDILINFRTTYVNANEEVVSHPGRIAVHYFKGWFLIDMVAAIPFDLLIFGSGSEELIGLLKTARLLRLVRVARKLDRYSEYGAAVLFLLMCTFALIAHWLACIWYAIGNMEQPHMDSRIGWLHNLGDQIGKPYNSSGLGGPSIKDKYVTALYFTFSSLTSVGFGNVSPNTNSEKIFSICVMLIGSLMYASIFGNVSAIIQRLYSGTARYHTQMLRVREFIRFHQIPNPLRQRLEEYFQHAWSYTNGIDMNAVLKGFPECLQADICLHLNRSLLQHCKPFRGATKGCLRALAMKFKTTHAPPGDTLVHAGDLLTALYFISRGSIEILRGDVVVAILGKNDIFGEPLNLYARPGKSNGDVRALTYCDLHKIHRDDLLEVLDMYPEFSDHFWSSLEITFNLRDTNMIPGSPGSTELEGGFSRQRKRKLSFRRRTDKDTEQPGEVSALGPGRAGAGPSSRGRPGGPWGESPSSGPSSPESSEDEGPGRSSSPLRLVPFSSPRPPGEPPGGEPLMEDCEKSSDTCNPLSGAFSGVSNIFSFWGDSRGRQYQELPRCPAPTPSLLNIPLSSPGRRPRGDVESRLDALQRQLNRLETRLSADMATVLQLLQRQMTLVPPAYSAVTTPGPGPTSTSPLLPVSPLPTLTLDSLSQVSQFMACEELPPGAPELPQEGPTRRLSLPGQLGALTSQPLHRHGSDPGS
Chain of Thyroid hormone receptor beta (Homo sapiens) (P10828 whole entry, looked up): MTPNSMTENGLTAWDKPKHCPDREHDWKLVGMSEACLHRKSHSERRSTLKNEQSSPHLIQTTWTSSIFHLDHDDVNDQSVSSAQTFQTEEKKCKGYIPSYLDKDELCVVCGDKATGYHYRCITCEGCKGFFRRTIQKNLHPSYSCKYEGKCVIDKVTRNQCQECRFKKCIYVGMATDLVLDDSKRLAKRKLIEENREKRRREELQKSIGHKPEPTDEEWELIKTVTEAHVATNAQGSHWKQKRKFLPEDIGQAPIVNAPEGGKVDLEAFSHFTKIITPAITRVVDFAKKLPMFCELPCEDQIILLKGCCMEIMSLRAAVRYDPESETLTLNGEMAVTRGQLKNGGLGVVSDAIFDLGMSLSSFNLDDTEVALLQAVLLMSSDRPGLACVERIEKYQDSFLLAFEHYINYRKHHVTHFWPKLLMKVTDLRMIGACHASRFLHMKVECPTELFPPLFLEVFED

Turning to `Clc1cc(Cl)c(Cl)cc1Cl`, the Potency entry in experiment [1], in [2], in experiment [3], in experiment [4], in experiment [10] and in experiment [12] was “inactive” throughout. For the same molecule, the Potency result in [15] and in experiment [16] was “inactive” each time. Moreover, the activation is 3.81% (inactive) and -2.02% (inactive) in [5]; -2.65% (inactive) and -1.28% (inactive) in [11]; -0.0961% (inactive) and 4.29% (inactive) in experiment [14]. Moreover, the result in experiment [6], in experiment [8], in [13] and in experiment [18] was inactive. For the same molecule, the max response in experiment [7] is 4.21% and -11.5%; in [17], 1.48% (inactive) and 5.88% (inactive). The activity change % (negative = inhibition) in [9] is 5.68% (inactive) and 7.52% (inactive).
Regarding `CC1=CC(C)(C)Nc2ccccc21`, the Potency entry in [1], in [2], in experiment [3], in [4], in experiment [10] and in experiment [12] was “inactive” in each case. Also, the Potency entry in [15] and in [16] was “inactive” in each case. Moreover, the outcome in [6], in experiment [19], in [20], in [8] and in experiment [13] was inactive. The max response in experiment [7] was -19.9% and -2.04%. For the same molecule, the activity change % (negative = inhibition) in [9] was -25% (inactive). Also, the activation is -2.38% (inactive) and -0.537% (inactive) in [11]; 1.47% (inactive) and 1.06% (inactive) in [14].
Take `CCCCCCCCO`: the Potency entry in experiment [1], in [3], in [4], in [10], in [12] and in [15] was “inactive” each time. Also, the Potency entry in [16] was “inactive”. The activation in experiment [5] was -2.22% (inactive) and -1.08% (inactive); in experiment [11] it was -2.87% (inactive) and -7.85% (inactive) and -0.202% (inactive); in [14], -0.529% (inactive) and -1.53% (inactive) and 2.03% (inactive). The call in [6], in [19], in experiment [20], in experiment [8], in [13] and in [18] was inactive. The max response in [7] was -1.34% and -17.2% and -8.68%; in experiment [17], -3.47% (inactive) and -2.32% (inactive) and 2.37% (inactive). Also, the activity change % (negative = inhibition) in experiment [9] is -10.6% (inactive) and 5.6% (inactive) and -2.56% (inactive).
For the molecule `c1ccc2c(c1)[nH]c1ccccc12`, the Potency result in experiment [1], in experiment [2], in experiment [3], in experiment [4], in experiment [10] and in [16] was “inactive” in each case. The activation was -0.462% (inactive) and 14.4% (inactive) in [5]; 0.0697% (inactive) and -3.97% (inactive) in experiment [11]; 0.0505% (inactive) and 2.39% (inactive) in experiment [14]. Also, the result in [6], in [8], in [13] and in experiment [18] was inactive. The max response in [7] was 2.28% and -6.27%; in [17], -0.192% (inactive) and 1.32% (inactive). The activity change % (negative = inhibition) in experiment [9] is 1.02% (inactive) and -10.3% (inactive).
Turning to `Nc1ccc(S(=O)(=O)O)cc1`, the Potency entry in experiment [1], in experiment [2], in experiment [3], in [4], in experiment [10] and in experiment [12] was “inactive” in each case. Further, the Potency result in [15] and in [16] was “inactive” each time. In addition, the outcome in [6], in experiment [19], in experiment [20], in [8] and in experiment [13] was inactive. In addition, the max response in [7] was 8.69% and -7.04%; in experiment [17] it was -3.61% (inactive) and -1.3% (inactive). In addition, the activity change % (negative = inhibition) in [9] was -11.7% (inactive) and 17.4% (inactive). Also, the activation in [11] is 3.7% (inactive) and 3.55% (inactive); in experiment [14] it was -0.977% (inactive) and -1% (inactive).
